Compound activity as filed in PubChem BioAssay.
HIF-2a block: inhibitors of HIF-2a | 786-0 RCC cells HIF-2a reporter, luciferase luminescence, overnight | inhibition, % at 18.8 µM | 0.72% of 360,000 active | AID 624352;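 active means inhibition of the luminescence signal of 40% or more relative to plate controls, in a single-dose primary screen at 18.75 µM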
EWS-Fli inh: EWS/Fli transcriptional activity inhibition. A673 NR0B1-luciferase reporter, viability-normalised. inhibition, % at 12.6 µM. 0.67% of 350,000 active;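 active means mean inhibition of at least 50% after viability correction, with every replicate also passing that limit; inconclusive means mean reaches 50% but only one of two replicates passes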;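 further: firefly luciferase signal divided by Alamar Blue viability fluorescence both relative to DMSO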
CF NFkB block: blocks PAF-induced NF-kB reporter in cystic fibrosis cells; KKLEB NF-kB-GFP reporter, GFP fluorescence overnight; inhibition, % at 5 µM; 0.86% of 360,000 active; AID 588850;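 active means at least 50% inhibition at 5 µM, scaled per plate between neutral and stimulator controls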;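 further: PAF is a Pseudomonas aeruginosa culture filtrate used as stimulus; plate controls were PAF-stimulated DMSO wells for no effect and unstimulated DMSO wells for full effect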
PAX8 reporter: PAX8 transcriptional activity inhibition | RMG-I TPO-luciferase reporter, SteadyGlo, 24 h | inhibition, % at 12.6 µM | 1.2% of 360,000 active;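 active means mean replicate inhibition at least 60% with every replicate also reaching 60%; inconclusive means only one of the two criteria is met; inactive means mean below 60% and not all replicates reaching 60%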;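 further: luciferase light reporting Pax8 driven TPO promoter activity; plate controls were median of neutral control wells for no effect and mitoxantrone controls for full effect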
KKLEB tox: counter-screen for CF NF-kB inhibitors: cytotoxicity | KKLEB CF airway cells viability, ATPlite luminescence, overnight; hits give low values; cells stimulated with P. aeruginosa culture filtrate | activity change (cytotoxicity), % at 5 µM | 0.36% of 360,000 active;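 active means corrected activity change at or below -50% at 5 µM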
Mdm2-MdmX confirm: Mdm2/MdmX (human) interaction inhibition, confirmed | 99% of 740 active | shares compounds with HIF-2a block | inhibition, % at 8 µM | SaOS-2 split-luciferase Mdm2/MdmX complementation, luminescence;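 active means mean inhibition of the luminescence signal across two replicates at or above 26 percent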
Target sequence (O15151 whole entry, looked up): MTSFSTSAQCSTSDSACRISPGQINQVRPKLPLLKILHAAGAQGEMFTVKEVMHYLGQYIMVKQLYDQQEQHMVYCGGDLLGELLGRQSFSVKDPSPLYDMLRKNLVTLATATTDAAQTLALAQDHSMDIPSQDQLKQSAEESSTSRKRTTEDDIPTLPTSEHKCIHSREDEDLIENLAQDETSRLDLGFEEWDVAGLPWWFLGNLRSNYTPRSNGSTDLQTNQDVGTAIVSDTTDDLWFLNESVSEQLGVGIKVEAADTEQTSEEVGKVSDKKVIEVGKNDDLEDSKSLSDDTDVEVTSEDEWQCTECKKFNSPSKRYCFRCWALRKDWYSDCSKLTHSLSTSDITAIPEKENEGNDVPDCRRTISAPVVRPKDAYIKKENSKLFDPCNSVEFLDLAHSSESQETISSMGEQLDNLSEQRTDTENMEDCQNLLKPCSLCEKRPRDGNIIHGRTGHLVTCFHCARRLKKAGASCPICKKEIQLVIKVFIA
Target sequence (Q00987 whole entry, looked up): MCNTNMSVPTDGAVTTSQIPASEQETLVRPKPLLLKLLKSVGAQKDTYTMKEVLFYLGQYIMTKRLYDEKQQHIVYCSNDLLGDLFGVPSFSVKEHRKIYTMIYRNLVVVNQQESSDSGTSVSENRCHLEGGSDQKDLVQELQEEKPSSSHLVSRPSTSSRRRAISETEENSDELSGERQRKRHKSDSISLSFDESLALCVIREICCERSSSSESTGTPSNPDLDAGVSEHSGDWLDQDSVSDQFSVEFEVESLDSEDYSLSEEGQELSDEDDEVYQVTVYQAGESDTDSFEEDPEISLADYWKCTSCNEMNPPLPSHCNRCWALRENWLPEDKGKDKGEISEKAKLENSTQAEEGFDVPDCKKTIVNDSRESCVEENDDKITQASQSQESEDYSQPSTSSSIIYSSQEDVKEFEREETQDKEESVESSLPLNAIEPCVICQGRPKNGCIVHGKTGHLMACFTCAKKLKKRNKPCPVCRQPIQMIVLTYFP
HIF-2a inh conf: HIF-2a inhibition, single concentration confirmation. inhibition, % at 18.8 µM. 786-0 RCC cells, HIF-2a luciferase reporter luminescence, overnight. 56% of 1,800 active. shares compounds with HIF-2a block;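 active means mean inhibition across four replicates of at least 40 percent at the single tested concentration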
HIF-1a counter: counter-screen for HIF-2a inhibitors: HIF-1a inhibition in MiaPaCa-2 cells; shares compounds with HIF-2a block; MiaPaCa-2 HIF-1a luciferase reporter, desferoxamine, overnight; inhibition, % at 18.8 µM; 72% of 1,800 active;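 active means mean inhibition of the reporter signal across four replicates at the single tested dose of 50% or more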
* hit, by the source's call; ? = inconclusive; . = not tested or not shown. Most compounds without a hit are left out; they make up all but 2.1% or so of the library.

SMILES | HIF-2a block | EWS-Fli inh | CF NFkB block | PAX8 reporter | KKLEB tox | HIF-2a inh conf | HIF-1a counter | others
CCCC(=NCCc1c(C)[nH]c2ccccc12)C1=C(O)CC(c2ccccc2)CC1=O (stereo not given) | 31 | . | 44 | . | -8 | . | .
CCn1c(C)cc(C(=O)COC(=O)c2ccccc2[N+](=O)[O-])c1C | 82* | . | 5 | . | -67* | 87* | 87* | Mdm2-MdmX confirm=98*
N#C[C@@H]1[C@H](c2ccccc2C2=CCCC2)[C@@H](CO)N1C(=O)CN1CCOCC1 | . | -5 | . | . | . | . | .
N/C(=N\OC(=O)c1ccc([N+](=O)[O-])cc1Cl)c1ccccn1 | 41* | 72* | -25 | 68* | -30 | 28 | 62*
Cc1ccc(-n2nc3c(N4CCC(C(=O)NCc5ccccc5C)CC4)nnc(C)c3c2C)cc1 | 85* | . | 28 | . | -15 | 21 | 62*
COC(=O)CSc1ncnc2scc(-c3ccccc3)c12 | 17 | 4 | 35 | -11 | -24 | . | .
O=C(CCn1c(=O)oc2cc(Cl)ccc21)Nc1ccc(O)cc1 | 3 | 10 | -6 | 1 | 4 | . | .
O=C(CCCN1C(=O)/C(=C/c2cccs2)SC1=S)NNC(=O)c1cccnc1 | 14 | 12 | -8 | 1 | 10 | . | .
CN(C)CCCCCCNC(=O)[C@@H]1C[C@@H]2C(=O)NCC(=O)N2[C@@H]1c1cccc(OCCO)c1 | . | -25 | . | -53 | . | . | .
COc1ccc(-n2nc3ccc(N)cc3n2)cc1 | 46* | -12 | 33 | -24 | -7 | 70* | 0
COc1ccc(C(=O)/C=C/C(=O)N(CC(=O)NC2CCCCC2)Cc2ccccc2)c(O)c1 | 71* | 83* | 71* | ? | -34 | 98* | 103*
COc1ccccc1C(C[N+](=O)[O-])c1c(N)n(C)c(=O)n(C)c1=O (stereo not given) | 74* | 23 | 48 | 64* | -9 | 56* | -3
CC(C)CC(NC(=O)OCc1ccccc1)C(=O)NC(Cc1ccccc1)C(=O)CCl (stereo not given) | 48* | 32 | 34 | -9 | -18 | 73* | 87*
CC[N+]1(C)CCC(O)(/C=C/c2ccccc2)C(C(=O)/C=C/c2ccccc2)C1 (stereo not given) | 90* | 8 | 40 | 67* | -15 | 46* | 103*
COc1cc(CN2CC3(CN(C)C3)c3c([nH]c4cc(OC)ccc34)[C@@H]2CO)cc(OC)c1 | . | 7 | . | . | . | . | .
C=CC[C@]1(C(=O)OC)COC(c2ccc(OCCCO)cc2)=N1 | . | -14 | . | -64 | . | . | .
O=C(/C=C/c1cccnc1)/C=C/c1cccnc1 | 95* | 73* | 75* | 92* | 3 | 66* | 107*
COc1ccc2c3c(n(C)c2c1)[C@@H](CO)N(C(=O)c1ccc(F)cc1)CC31CN(CC2CCOCC2)C1 | . | 0 | . | -1 | . | . | .
CC(C)NC(=O)N1CC2(C1)[C@@H](c1ccccc1)[C@@H](CO)N2C(=O)C1CC1 | . | 1 | . | . | . | . | .
COC/C=C/C1=CC2=CC(=O)C(C)(OC(=O)c3cnc4ccccc4n3)C(=O)C2=CN1Cc1ccc(OC)cc1 (stereo not given) | 0 | -7 | 11 | -7 | -2 | . | .
C[C@@H]1CN([C@H](C)CO)C(=O)c2cccc(NS(=O)(=O)c3cn(C)cn3)c2O[C@H]1CN(C)Cc1ccc(Oc2ccccc2)cc1 | . | -2 | . | . | . | . | .
O=C(C1CCC1)N1CCCCN2[C@@H](CO)[C@H](c3ccc(-c4cccc(F)c4)cc3)[C@@H]2C1 | . | -1 | . | -2 | . | . | .
COC(=O)[C@]1(Cc2ccccc2)N=C(c2ccc(OCCCO)cc2)O[C@@H]1c1ccccc1CN=[N+]=[N-] | . | 8 | . | 11 | . | . | .
O=C(CCl)Nc1cccc(S(=O)(=O)N2CCCCCC2)c1 | 46* | . | 0 | 5 | -41 | 3 | 67*
Cc1ccc(S(=O)(=O)N(C)C[C@@H]2OCCCC[C@H](C)Oc3ccc(NC(=O)Nc4ccc(C(F)(F)F)cc4)cc3C(=O)N([C@@H](C)CO)C[C@@H]2C)cc1 | . | 6 | . | 42 | . | . | .
SMILES | HIF-2a block | EWS-Fli inh | CF NFkB block | PAX8 reporter | KKLEB tox | HIF-2a inh conf | HIF-1a counter | others
C[C@@H]1CN([C@@H](C)CO)C(=O)c2cc(NC(=O)c3ccncc3)ccc2O[C@H]1CN(C)Cc1ccncc1 | . | 0 | . | 20 | . | . | .
CCC1(C(=O)OC)CCc2c(cc(OC)c3ccccc23)C1=O (stereo not given) | 55* | 12 | 26 | -5 | -6 | -2 | -20
COc1ccc(CNC(=O)CCc2c(C)nc3cc(-c4ccccc4OC)nn3c2C)cc1 | 49* | 20 | 17 | 15 | 0 | 58* | 31
O=C(NC12CC3CC(CC(C3)C1)C2)c1ccc([N+](=O)[O-])o1 | 65* | 17 | 94* | 98* | -78* | 11 | 96*
O=C(Cn1ncc(Cl)c(Cl)c1=O)N1CCN(Cc2ccccc2)CC1 | 96* | 67* | 88* | 73* | -68* | 61* | 106*
O=C(c1ccccn1)N1CC(=O)N2[C@H](CO)[C@H](c3ccc(C#Cc4ccccc4)cc3)[C@@H]2C1 | . | 13 | . | . | . | . | .
COc1ccc(NC(=O)Nc2ccc3c(c2)CC(=O)N([C@@H](C)CO)C[C@@H](C)[C@H](CN(C)Cc2ccncc2)O3)cc1 | . | 2 | . | -6 | . | . | .
Cc1cc(C)c(C(=O)/C=C/C=C/c2ccccc2)c(=O)[nH]1 | -33 | . | -1 | -13 | 4 | . | .
COc1ccc2c3c([nH]c2c1)[C@H](CO)N(Cc1ccccc1)CC31CCN(S(C)(=O)=O)CC1 | . | -9 | . | . | . | . | .
O=C(/C=C/c1cccc([N+](=O)[O-])c1)NCc1ccc2c(c1)OCO2 | 6 | . | -4 | 5 | -1 | . | .
CCCn1c(=N)n(CC(=O)c2ccc(OCC(=O)OC)cc2)c2ccccc21 | 47* | 7 | -4 | 19 | -15 | 3 | 4
C[C@@H]1CN([C@H](C)CO)C(=O)c2ccccc2-c2ccccc2CO[C@@H]1CN(C)Cc1ccc(F)cc1 | . | 1 | . | 15 | . | . | .
N#C[C@H]1[C@@H](c2ccccc2)[C@@H](CO)N1S(=O)(=O)c1ccc(F)cc1 | . | 5 | . | -26 | . | . | .
CCC(=O)N(C)C[C@@H]1Oc2cc(C3=CCCCC3)ccc2S(=O)(=O)N([C@H](C)CO)C[C@@H]1C | . | -10 | . | . | . | . | .
COC(=O)COc1ccc(S(=O)(=O)NCCC2=CCCCC2)cc1Cl | 57* | . | -10 | . | 12 | 22 | -9
Cc1nc(C)c(C(=O)Nc2ncc([N+](=O)[O-])s2)o1 | 56* | 57* | -4 | 22 | -2 | 59* | 35
O=C(c1cccc(F)c1)N1CCCCN2[C@@H](CO)[C@H](c3ccc(/C=C/c4ccccc4)cc3)[C@@H]2C1 | . | 2 | . | -4 | . | . | .
C/C(=N\NC(=S)Nc1cc(S(=O)(=O)N2CCOCC2)ccc1Cl)c1ccccc1F | 70* | 32 | 15 | 7 | 0 | 25 | 87*
Cc1noc(C)c1S(=O)(=O)N(C)C[C@H]1OCCCC[C@@H](C)Oc2ccc(NC(=O)Nc3ccccc3)cc2C(=O)N([C@@H](C)CO)C[C@H]1C | . | 4 | . | 6 | . | . | .
